An excerpt weighted towards active compounds, which were near 2.5% of everything screened.
MEKK3 PB1 HTS – raises or lowers MEK5 binding to the human MEKK3 PB1 domain | Q99759 | bead-based flow cytometry, Alexa488-MEK5 binding to MEKK3; actives lie on both sides; 0 = blocked by unlabeled MEK5, 100 = vehicle | binding response (% of control), % at 10 µM | 290,000 compounds, 1.4% hits | AID 1529;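 active = binding response more than 3 SD above or below the average of its plate-row segment, actives on both sides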;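 note: Alexa488 bead fluorescence after subtracting the streptavidin-only scavenger bead signal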
Rce1 inhib – inhibitors of yeast Ras-converting enzyme. Q03530. yeast membranes, quenched prenylated peptide cleavage fluorescence. calls only. 290,000 compounds, 0.27% hits. AID 2563;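 active = fall in fluorescence gain of 50% or more versus controls, with final raw signal at or below 3038400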;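 note: plate controls were neutral control wells for no effect and wells lacking membranes for full effect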
Target sequence (Q03530 whole entry, looked up): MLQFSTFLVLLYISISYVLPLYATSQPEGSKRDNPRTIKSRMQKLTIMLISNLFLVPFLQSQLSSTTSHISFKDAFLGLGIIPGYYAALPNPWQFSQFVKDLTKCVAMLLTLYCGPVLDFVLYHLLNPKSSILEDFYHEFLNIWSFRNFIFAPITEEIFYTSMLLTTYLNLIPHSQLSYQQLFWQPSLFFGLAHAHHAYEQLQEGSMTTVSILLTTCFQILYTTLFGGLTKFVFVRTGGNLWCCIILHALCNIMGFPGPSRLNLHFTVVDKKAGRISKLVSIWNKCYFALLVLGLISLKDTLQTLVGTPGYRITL
UBC13 polyUb – blocks human UBC13 polyubiquitin chain formation; TR-FRET; 330,000 compounds, 0.47% hits; P61088; inhibition, % at 20 µM; in the data active = inhibition above about 45%, passing the limit was not always enough
Target sequence (P61088 whole entry, looked up): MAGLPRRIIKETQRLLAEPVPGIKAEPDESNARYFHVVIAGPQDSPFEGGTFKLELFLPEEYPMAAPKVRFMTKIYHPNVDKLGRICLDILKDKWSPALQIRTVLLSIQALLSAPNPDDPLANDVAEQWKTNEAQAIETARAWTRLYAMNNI
MEKK2 WT-MEK5 – raises or lowers MEK5 binding to wildtype human MEKK2 PB1 domain. bead flow cytometry, Alexa488-MEK5 binding to MEKK2 WT; actives lie on both sides. 290,000 compounds, 1.1% hits. binding response (% of control), % at 10 µM; in the data active = binding response below about 67% or above about 130%
MEKK2mut PB1 HTS – signal of MEK5 binding to mutant human MEKK2 PB1 domain; bead flow cytometry, Alexa488-MEK5 binding to MEKK2 mutant; percent response, % at 10 µM; 290,000 compounds, 0.35% hits; AID 1530; in the data active = percent response above about 24%, passing the limit was not always enough
MEKK2wt confirm – raises or lowers MEK5 binding to wildtype human MEKK2, retest; bead flow cytometry, Alexa488-MEK5 binding to MEKK2 WT; actives lie on both sides; binding response (% of control), % at 10 µM; AID 1892; 5,900 compounds, 2.4% hits; shares compounds with MEKK3 PB1 HTS; in the data active = binding response below about 16% or above about 210%; inactive = in between
MEKK2mut confirm – signal of MEK5 binding to mutant human MEKK2, retest; percent response, % at 10 µM; shares compounds with MEKK3 PB1 HTS; AID 1893; 5,900 compounds, 2% hits; bead flow cytometry, Alexa488-MEK5 binding to MEKK2 mutant; in the data active = percent response mostly above about 71%, no sharp cut-off; inactive = mostly below about 38%;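 note: higher means compound restores mutant binding toward wildtype level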
MEKK3-MEK5 inh – MEKK3-MEK5 PB1 inhibition, single concentration confirmation. AID 1894. binding response (% of control), % at 10 µM. 5,900 compounds, 1.8% hits. shares compounds with MEKK3 PB1 HTS. bead flow cytometry, Alexa488-MEK5 binding to MEKK3; hits give low values;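 active = binding response below 72% of control, or above a set upper limit, though filed actives all read lower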;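 note: 100% = DMSO only wells and 0% = binding blocked by excess unlabeled MEK5; lower values mean stronger disruption of MEK5 binding to MEKK3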
Numbers without * were called inactive; i = inactive; ? = inconclusive; . = not tested or not shown; [ ] = dose if it differs, or a comment.

SMILES	MEKK3 PB1 HTS	Rce1 inhib	UBC13 polyUb	MEKK2 WT-MEK5	MEKK2mut PB1 HTS	MEKK2wt confirm	MEKK2mut confirm	MEKK3-MEK5 inh
C/C=C/C=N/NC(=O)CN(c1ccc(Br)cc1)S(=O)(=O)c1ccccc1	149*	i	-3	112	1	97	-1	99
COc1ccc(CSc2ncn[nH]2)cc1[N+](=O)[O-]	100	i	13	97	0	.	.	.
CCc1c(C)nc2c(Br)cccc2c1SCCC#N	143*	i	19	102	2	102	-2	101
COc1ccccc1C(O)(C(=O)NN(C)c1ccccc1)c1ccccc1OC	99	i	2	98	15	.	.	.
COc1ccc(NS(=O)(=O)c2cc(NC(=O)CCSc3ccccc3)ccc2OC)cc1	145*	i	5	111	-1	100	0	105
CCOC(=O)C1(C)NC(c2cc(OC)c(OC)c(OC)c2)C2C(=O)N(CC)C(=O)C21 (stereo unspecified)	2.0*[inhibitor]	i	-10	2.0*[inhibitor]	-14	108	6	104
CC(Sc1nc2ccccc2o1)C(=O)O (stereo unspecified)	-3.0*[inhibitor]	.	2	-39*[inhibitor]	-21	103	3	104
COC(=O)c1c(NC(=O)c2cccc(N3C(=O)CCC3=O)c2)sc2c1CCN(C(C)=O)C2	103	i	-5	103	6	.	.	.
CC1(c2ccc(OC(F)F)cc2)NC(=O)N(CC(=O)Nc2ccc(S(N)(=O)=O)cc2)C1=O (stereo unspecified)	46*[inhibitor]	i	6	49	-17	95	-5	97
S=c1[nH]cc(-c2ccccc2)n1-c1ccccc1Cl	100	i	2	94	-2	.	.	.
CCN1CCN(c2cc(C)c3cc(NC(=O)c4ccc(OC)c(OC)c4)ccc3n2)CC1	105	i	12	130	30*	126	13	102
O=C(CSc1nc2ccccc2c(=O)n1CC1CCCO1)NCC1CCCO1 (stereo unspecified)	100	i	0	101	-4	.	.	.
Cc1cc2c(cc1S(=O)(=O)N(C)Cc1ccccc1)n(C)c(=O)c(=O)n2C	98	i	-3	100	1	.	.	.
COc1cccc(NC(=O)CN(C)CC(=O)Nc2ccc3c(c2)OCO3)c1	.	.	-2	.	.	.	.	.
COc1cc(/C=C/C(=O)CC(=O)/C=C/c2ccc(O)c(OC)c2)ccc1O	75	i	-81	14*	40*	88	-6	88
COc1ccc(-c2nc(C#N)c(N3CCC(C(N)=O)CC3)o2)cc1OC	101	?	5	95	1	.	.	.
COc1cc(OC)cc(N2C(=O)CSCC2=O)c1	94	i	0	94	-7	.	.	.
CN(C)c1ccc(/C=C/C=C2/SC(=S)N(c3ccccc3)C2=O)cc1	0.0*[inhibitor]	i	-179	.	.	39	-28	69*
CN(C)c1ccc(NS(=O)(=O)c2ccc(Cl)cc2)cc1	135*	i	3	102	3	99	-3	97
CC(C)OCCCNC(=O)CCN1C(=O)COc2ccccc21	1.0*[inhibitor]	i	4	-2.0*[inhibitor]	-20	108	6	106
COc1ccccc1Nc1nc(NCCCN(C)C)nc(N)c1[N+](=O)[O-]	111	i	10	145*	47	144	29	103
Nc1ccc(Oc2ccc(Br)cc2)cc1	72*[inhibitor]	i	-15	97	-1	104	4	103
Cc1onc(-c2ccccc2)c1C(=O)NC(=S)NNC(=O)c1ccncc1	131*	i	-10	107	1	105	-2	100
CCN(c1ccccc1)S(=O)(=O)c1ccc(C(=O)N(CCCN(C)C)c2nc3c(C)cccc3s2)cc1	103	i	19	154*	20	166	31	110
CC(=O)c1cccc(NC(=O)C(C)OC(=O)/C=C/c2cccs2)c1 (stereo unspecified)	.	.	-12	.	.	.	.	.
SMILES	MEKK3 PB1 HTS	Rce1 inhib	UBC13 polyUb	MEKK2 WT-MEK5	MEKK2mut PB1 HTS	MEKK2wt confirm	MEKK2mut confirm	MEKK3-MEK5 inh
CC1(C)NC(=O)N(CC(=O)OCC(=O)c2ccc(Cl)s2)C1=O	.	.	1	.	.	.	.	.
Nc1c(Cl)ncnc1N/N=C/c1ccc(O)cc1	51*[inhibitor]	i	0	53*[inhibitor]	-11	91	0	89
CCOC(=O)c1cc(C#N)c(Oc2ccccc2OC)nc1-c1ccccc1	105	i	10	100	4	.	.	.
Cc1ccc(NC(=O)Nc2cc(Cl)ccc2C2COC(=O)C2=N)cc1 (stereo unspecified)	105	i	11	94	-6	.	.	.
O=C(CN1CCC(NC(=O)c2ccccc2F)CC1)NCc1ccc(F)cc1	101	i	-8	106	7	.	.	.
Cn1c(=O)c2c(nc(SCC(=O)NCc3ccc4c(c3)OCO4)n2Cc2ccc(F)cc2)n(C)c1=O	118	i	-3	93	5	.	.	.
Cc1nc2c3ccccc3nc(SCC(=O)c3ccc(Cl)cc3)n2n1	129*	i	14	100	-1	103	1	107
Cc1ccccc1OCCn1cc(/C=C(\C#N)C(=O)NCc2ccco2)c2ccccc21	75*[inhibitor]	i	-7	67	-2	101	-2	103
CC(C)n1c(O)c(/C=C2\C=Nc3ccccc32)sc1=Nc1ccccc1	13*[inhibitor]	i	-8	22*[inhibitor]	-35	106	0	100
COC(=O)Nc1cc([N+](=O)[O-])ccc1OC	100	i	-11	105	0	.	.	.
COCc1cc(C)nc(OCC(=O)N/N=C/c2ccccc2O)c1C#N	92	i	-30	85	188*	98	0	99
CN(C)CCCN(C(=O)COc1ccccc1)c1nc2c(F)cccc2s1	109	i	3	124	0	.	.	.
COCCNc1oc(/C=C/c2ccccc2OC)nc1S(=O)(=O)c1ccccc1	99	i	0	95	-7	.	.	.
O=c1c2c3c(sc2nc2n1CCCC2)CCC3	72*[inhibitor]	i	-4	80	-13	99	-6	100
Cc1ccc(C)c(C2=CSC3=NS(=O)(=O)CCN23)c1	2.0*[inhibitor]	.	4	3.0*[inhibitor]	-21	95	-6	98
COc1ccc(Nc2nc(C)c3ccccc3n2)cc1	117	i	10	140*	16	105	-1	103

Source: PubChem (several laboratories)
